Laboratory results taken from PubChem BioAssay (NCATS).
Unmarked numbers belong to inactive results. Results filed as inconclusive are left out. Where a call stands in place of a potency, no number is given. The source made the active and inactive calls. Unless noted, the call rests on the fitted dose curve; in most records, active means well fitted curve in the direction sought with a large enough effect; inconclusive means small, poorly fitted or top-dose-only effect, or another doubt; inactive means no such curve, though single readings can be large; an effect the other way counts as inactive or inconclusive.

What was measured:
[1] = target: Lysosomal acid glucosylceramidase (Homo sapiens) (UniProt P04062); assay: Glucocerebrosidase-p2 (AID 348; in the data active means potency below about 10 µM; further: potency means the concentration at half of the fitted maximal effect); conditions: purified GBA, blue fluorogenic substrate, 40 min
Summary of the method: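 Normal human glucocerebrosidase (0.2 nM) with blue fluorogenic substrate (80 uM final) in citrate/phosphate pH 5.9 with 10mM sodium taurocholate, 0.01% tween-20; 40 min RT, NaOH/glycine stop; fluorescence Ex 365/Em 440; AC50 from a titration from 0.6 nM upwards.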

[2] = AP1 Signaling Pathway (AID 357; active means well fitted curve in either direction with a large enough effect, not every such curve was filed as active); conditions: ME-180 AP-1-bla reporter, EGF-induced, beta-lactamase ratio, 5 h; at 7.69 µM (top of the series) unless noted
Summary of the method: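 AP-1-bla ME-180 cells with beta-lactamase reporter under AP-1 response element, stimulated with EC50 EGF; compounds titrated, 5 hours at 37 degrees Celsius. CCF4 read at 460/530 nm ratio; positive and negative modulators judged by AC50.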

[3] = target: Cytochrome P450 1A2 (Homo sapiens) (UniProt P05177); assay: p450-cyp1a2 (AID 410; calls by dose curve; further: potency means the concentration at half of the fitted maximal effect); conditions: recombinant CYP1A2, luciferin-ME demethylation, luminescence; series mostly up to 57 µM
Summary of the method: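 O-Demethylation of luciferin 6' methyl ether by human CYP1A2 is monitored as luciferase luminescence. Substrate sits at Km (100uM); enzyme is 20nM. Values are scaled to 57 uM furafylline as maximal inhibition.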

[4] = NFAT Signaling Pathway (AID 444; active means well fitted curve in either direction with a large enough effect, not every such curve was filed as active;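 further: carbachol stimulus at about its EC50 of 1 µM final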); conditions: Jurkat NFAT-bla M1, carbachol, beta-lactamase ratio, 5 h; at 7.69 µM (top of the series) unless noted
Summary of the method: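 Read-out: CCF4 FRET ratio (460 nm/530 nm) after 1 h RT dye loading, used for %activity and AC50 from titration series. Cells: Jurkat NFAT-β-lactamase/M1 line, treated with compound plus 1 uM carbachol for 5 h, 37 °C.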

[5] = Stat Signaling Pathway (AID 446; active means well fitted curve in either direction with a large enough effect, not every such curve was filed as active;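 further: ME-180 cervical cancer cells given 40 pM IL-6 alongside compound; SIE-controlled beta-lactamase reporter measured as 460/530 nm FRET emission ratio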); conditions: ME-180 SIE beta-lactamase reporter, IL-6 stimulated, 5 h; at 7.69 µM (top of the series) unless noted
Summary of the method: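 Normalization used AC90 stimulation (300 pM IL-6) and AC90 inhibition (125 nM pan-JAK inhibitor at 40 pM IL-6). The underlying signal is SIE-driven beta-lactamase in ME-180 cells after 5 h IL-6 exposure with compound.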

[6] = target: Glucocorticoid receptor (Homo sapiens) (UniProt P04150); assay: GR-GFP Redistribution (AID 450;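 active means compounds whose dose series gives a full or clear partial fitted curve of increased nuclear translocation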; further: potency means the concentration at half of the fitted maximal effect); conditions: U2OS GR-GFP nuclear translocation, laser cytometry, 2 h
[7] = target: Glucocorticoid receptor (Homo sapiens) (UniProt P04150); assay: GR-EFC Redistribution (AID 451; calls by dose curve; further: potency means the concentration at half of the fitted maximal effect); conditions: CHO-K1 GR-EFC translocation, beta-gal luminescence, 2 h
Summary of the method: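 Translocation of GR-ED fusion to nuclear EA restores b-gal, read by luminescence after 1 h room-temperature detection. Engineered CHO-K1 biosensor cells, 1,000/well, exposed 2 h at 37 C to titrations up to 46 uM final.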

[8] = target: Mitogen-activated protein kinase 10 (Mus musculus) (UniProt Q61831); assay: JNK3 AlphaScreen Assay (AID 530; active means well fitted curve in either direction with a large enough effect, not every such curve was filed as active;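 further: kinase came from lysate of stimulated human HepG2 cells; signal reports phosphorylation of biotinylated GST-cJun 1-79 at Ser73 with 10 µM ATP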); conditions: JNK3 lysate, c-Jun phosphorylation; series mostly up to 57.1 µM
Summary of the method: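 qHTS titrations with 15 min compound pre-incubation before adding ATP (10 uM final). Read-out: AlphaScreen of Ser73-phosphorylated biotin-GST-cJun using HepG2 lysate JNK3 activated by IL-1β and TNFα.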

[9] = target: 3',5'-cyclic-AMP phosphodiesterase 4B (Homo sapiens) (UniProt Q07343); assay: qHTS Assay for Inhibitors of PDE-IV (AID 607; active means well fitted activation curve with a large enough effect in the main read-out, with a control signal flat, not every such curve was filed as active; further: potency means the concentration at half of the fitted maximal effect); conditions: HEK293 ACTOne CNG channel cells, membrane potential fluorescence; series mostly up to 22.9 µM
Summary of the method: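 HEK293 ACTOne cells with CNG channel (1000/well), endogenous PDE4; membrane potential dye, compounds up to 22.9 uM final. Fluorescence Ex 535/Em 590; RO 20-1724 (100 uM final) as reference.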

[10] = target: Cytochrome P450 3A4 (Homo sapiens) (UniProt P08684); assay: qHTS Assay for Activators of Cytochrome P450 3A4 (AID 885); conditions: recombinant CYP3A4, Luciferin-PPXE luminescence, 60 min; series mostly up to 57.1 µM; further: nearly all actives have a fitted effect of over 65% in size
Summary of the method: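 Human CYP3A4 dealkylates Luciferin-PPXE to luciferin, which luciferase detection converts to light. Substrate was at its KM (25uM), buffer 200mM KPO4, reaction 60 min at RT.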

[11] = target: Dual specificity protein kinase CLK4 (Homo sapiens) (UniProt Q9HAZ1); assay: qHTS Assay for Inhibitors of CDC-like Kinase 4 (Kinase-Glo Assay) (AID 1770); conditions: recombinant Clk4, Kinase-Glo ATP depletion luminescence; series mostly up to 66.7 µM; further: nearly all actives have a fitted effect of over 65% in size; further: potency means the concentration at half of the fitted maximal effect
Summary of the method: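 Inhibition was judged from remaining ATP, measured by Ultra-Glo luciferase bioluminescence after Clk4 (25 nM) had acted on RS peptide at 1 uM ATP for 4.5 hours, room temperature.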

[12] = target: Dual specificity protein kinase CLK4 (Homo sapiens) (UniProt Q9HAZ1); assay: qHTS Assay for Inhibitors of CDC-like Kinase 4 (ADP-Glo Assay) (AID 1771); conditions: recombinant CLK4, ADP-Glo luminescence; series mostly up to 80 µM; further: nearly all actives have a fitted effect of over 70% in size; further: potency means the concentration at half of the fitted maximal effect
Summary of the method: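 Compounds are pin-transferred onto substrate mix (100 uM RS peptide, 1 uM ATP), then 25 nM Clk4 is added. After 1 hr at room temperature, ADP-Glo reagent runs 45 min, detection reagent 30 min, then luminescence is read.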

[13] = target: Dual specificity protein kinase CLK4 (Homo sapiens) (UniProt Q9HAZ1); assay: qHTS Assay for Inhibitors of CDC-like Kinase 4 (ADP-FP Assay) (AID 1795); conditions: Transcreener ADP fluorescence polarization; series mostly up to 50 µM; further: nearly all actives have a fitted effect of over 60% in size; further: potency means the concentration at half of the fitted maximal effect;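 on activity change, negative = inhibition: recombinant human CLK4 phosphorylating RS repeat peptide at 1 µM ATP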
Summary of the method: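 Inhibition of ADP formation by 6.25 nM Clk4 is measured using 1 uM ATP and 100 uM RS repeat peptide over one hour. Produced ADP displaces a fluorescent tracer from antibody, lowering polarization.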

[14] = target: Ubiquitin carboxyl-terminal hydrolase 1 (Homo sapiens) (UniProt O94782); assay: Inhibitors of USP1/UAF1: Pilot qHTS (AID 504865); conditions: purified USP1/UAF1, Ub-rhodamine cleavage fluorescence; series mostly up to 54.9 µM;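 further: rhodamine fluorescence freed from ubiquitin-rhodamine substrate followed over time; top concentration of the series differs between compounds; nearly all actives have a fitted effect of over 35% in size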
Summary of the method: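 Kinetic fluorescence assay: 1nM USP1/UAF1, 15 min compound preincubation, then 150nM Ub-Rho; 480/540 nm.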

[15] = Primary qHTS for small molecule stabilizers of the endoplasmic reticulum resident proteome: Secreted ER Calcium Modulated Protein (SERCaMP) assay (AID 1508630); conditions: SH-SY5Y GLuc-SERCaMP (Gaussia luciferase released on ER calcium loss) secretion, thapsigargin, luminescence; series mostly up to 38.4 µM
Summary of the method: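 The SH-SY5Y reporter protocol was run at 3 concentrations up to 38.3 uM (primary) or 11 concentrations (follow-up): 16 h compound, 100 nM thapsigargin for 4 h, then extracellular luciferase luminescence.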

[16] = target: Cytochrome P450 3A4 (Homo sapiens) (UniProt P08684); assay: qHTS Assay for Inhibitors and Substrates of Cytochrome P450 3A4 (AID 884); conditions: recombinant CYP3A4, Luciferin-PPXE luminescence; series mostly up to 57.1 µM; further: potency means the concentration at half of the fitted maximal effect; nearly all actives have a fitted effect of over 50% in size
Summary of the method: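 Luminescent readout of luciferin produced by CYP3A4 (20 nM) dealkylation of Luciferin-PPXE, 25 uM (its KM). NADPH-driven reaction ran 60 min at RT after 10 min compound preincubation; data scaled to 57 uM ketoconazole as 100% inhibition.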

[17] = qHTS Assay for Identification of Small Molecule Agonists for Hypoxia Response Element Signaling Pathway (AID 914; active means well fitted activation curve with a large enough effect in the signal ratio, with a control signal flat, not every such curve was filed as active; the % refers to the signal ratio); conditions: ME-180 (cervical carcinoma) HRE-bla reporter, beta-lactamase ratio, CoCl2, 17 h; activation: active compounds read high
Summary of the method: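 Cells were plated overnight, pin-dosed with compound in a titration series, co-stimulated with EC50 CoCl2 and incubated 17 hours at 37 degrees Celsius. CCF4 substrate was then loaded, and AC50 values came from the 460nm/530nm ratio.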

Dual specificity protein kinase CLK4 (Homo sapiens), sequence (Q9HAZ1 whole entry, looked up): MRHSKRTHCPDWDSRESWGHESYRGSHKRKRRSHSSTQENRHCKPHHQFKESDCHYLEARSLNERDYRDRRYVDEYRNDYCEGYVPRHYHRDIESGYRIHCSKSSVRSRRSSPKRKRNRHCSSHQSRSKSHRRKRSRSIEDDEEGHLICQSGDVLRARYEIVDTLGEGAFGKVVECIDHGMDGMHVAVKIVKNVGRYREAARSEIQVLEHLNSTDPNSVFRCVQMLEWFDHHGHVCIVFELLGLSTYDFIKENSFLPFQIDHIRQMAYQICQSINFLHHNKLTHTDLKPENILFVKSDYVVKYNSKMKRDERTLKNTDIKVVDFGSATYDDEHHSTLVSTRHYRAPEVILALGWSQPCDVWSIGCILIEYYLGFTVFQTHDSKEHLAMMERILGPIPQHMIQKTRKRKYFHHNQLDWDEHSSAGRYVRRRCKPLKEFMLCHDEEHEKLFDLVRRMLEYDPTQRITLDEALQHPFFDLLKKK
3',5'-cyclic-AMP phosphodiesterase 4B (Homo sapiens), sequence (Q07343 whole entry, looked up): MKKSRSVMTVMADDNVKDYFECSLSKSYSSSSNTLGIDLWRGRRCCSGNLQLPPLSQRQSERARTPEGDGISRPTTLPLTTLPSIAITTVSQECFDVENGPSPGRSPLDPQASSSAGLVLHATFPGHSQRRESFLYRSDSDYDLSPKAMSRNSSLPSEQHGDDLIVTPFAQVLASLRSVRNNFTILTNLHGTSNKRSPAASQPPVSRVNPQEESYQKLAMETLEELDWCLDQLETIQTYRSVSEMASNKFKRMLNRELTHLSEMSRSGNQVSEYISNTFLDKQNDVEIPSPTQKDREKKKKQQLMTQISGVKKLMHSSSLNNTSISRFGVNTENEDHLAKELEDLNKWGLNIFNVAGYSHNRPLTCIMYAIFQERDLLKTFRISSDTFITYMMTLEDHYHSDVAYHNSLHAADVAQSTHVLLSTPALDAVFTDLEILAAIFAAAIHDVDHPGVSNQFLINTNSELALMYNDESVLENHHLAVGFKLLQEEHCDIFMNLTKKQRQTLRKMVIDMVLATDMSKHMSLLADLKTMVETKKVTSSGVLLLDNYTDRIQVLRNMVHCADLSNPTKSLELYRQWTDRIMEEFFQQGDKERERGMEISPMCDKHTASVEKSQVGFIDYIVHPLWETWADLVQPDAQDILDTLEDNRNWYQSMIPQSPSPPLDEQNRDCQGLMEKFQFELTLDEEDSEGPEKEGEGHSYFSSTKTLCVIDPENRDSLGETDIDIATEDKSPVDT
Lysosomal acid glucosylceramidase (Homo sapiens), sequence (P04062 whole entry, looked up): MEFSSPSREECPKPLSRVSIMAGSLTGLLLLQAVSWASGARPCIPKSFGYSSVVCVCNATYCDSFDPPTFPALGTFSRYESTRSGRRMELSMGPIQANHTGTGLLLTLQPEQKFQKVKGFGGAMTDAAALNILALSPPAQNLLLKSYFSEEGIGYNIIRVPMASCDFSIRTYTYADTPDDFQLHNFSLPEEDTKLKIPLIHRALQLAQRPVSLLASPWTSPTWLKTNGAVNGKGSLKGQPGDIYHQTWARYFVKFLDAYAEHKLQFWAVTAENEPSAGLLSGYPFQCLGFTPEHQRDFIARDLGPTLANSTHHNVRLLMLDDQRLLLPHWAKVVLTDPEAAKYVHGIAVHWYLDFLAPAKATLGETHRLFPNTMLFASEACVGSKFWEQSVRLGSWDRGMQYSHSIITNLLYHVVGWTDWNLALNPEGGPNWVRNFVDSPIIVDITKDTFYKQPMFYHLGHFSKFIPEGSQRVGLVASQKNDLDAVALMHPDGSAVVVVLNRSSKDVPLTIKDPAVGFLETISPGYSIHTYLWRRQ
Glucocorticoid receptor (Homo sapiens), sequence (P04150 whole entry, looked up, the tested form may be a part): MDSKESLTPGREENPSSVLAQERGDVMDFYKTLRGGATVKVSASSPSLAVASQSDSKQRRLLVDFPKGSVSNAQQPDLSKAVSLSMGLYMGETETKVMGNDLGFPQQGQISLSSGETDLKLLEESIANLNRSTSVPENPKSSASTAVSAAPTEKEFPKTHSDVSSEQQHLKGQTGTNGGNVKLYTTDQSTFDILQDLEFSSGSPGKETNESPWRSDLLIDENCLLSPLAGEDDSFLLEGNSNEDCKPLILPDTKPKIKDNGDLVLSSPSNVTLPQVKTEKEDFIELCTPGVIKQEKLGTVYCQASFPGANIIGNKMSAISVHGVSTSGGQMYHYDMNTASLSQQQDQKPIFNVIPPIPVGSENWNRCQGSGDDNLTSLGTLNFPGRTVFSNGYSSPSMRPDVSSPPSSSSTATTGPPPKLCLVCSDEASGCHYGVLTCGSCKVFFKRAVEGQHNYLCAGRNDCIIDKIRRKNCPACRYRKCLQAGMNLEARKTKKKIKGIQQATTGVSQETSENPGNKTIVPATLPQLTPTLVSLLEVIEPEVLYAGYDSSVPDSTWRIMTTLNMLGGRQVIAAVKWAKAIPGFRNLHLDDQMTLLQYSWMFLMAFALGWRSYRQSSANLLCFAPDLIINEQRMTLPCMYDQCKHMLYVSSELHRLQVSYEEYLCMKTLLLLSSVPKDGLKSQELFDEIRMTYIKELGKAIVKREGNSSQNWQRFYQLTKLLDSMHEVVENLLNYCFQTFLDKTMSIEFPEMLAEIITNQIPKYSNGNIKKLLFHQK
Cytochrome P450 1A2 (Homo sapiens), sequence (P05177 whole entry, looked up): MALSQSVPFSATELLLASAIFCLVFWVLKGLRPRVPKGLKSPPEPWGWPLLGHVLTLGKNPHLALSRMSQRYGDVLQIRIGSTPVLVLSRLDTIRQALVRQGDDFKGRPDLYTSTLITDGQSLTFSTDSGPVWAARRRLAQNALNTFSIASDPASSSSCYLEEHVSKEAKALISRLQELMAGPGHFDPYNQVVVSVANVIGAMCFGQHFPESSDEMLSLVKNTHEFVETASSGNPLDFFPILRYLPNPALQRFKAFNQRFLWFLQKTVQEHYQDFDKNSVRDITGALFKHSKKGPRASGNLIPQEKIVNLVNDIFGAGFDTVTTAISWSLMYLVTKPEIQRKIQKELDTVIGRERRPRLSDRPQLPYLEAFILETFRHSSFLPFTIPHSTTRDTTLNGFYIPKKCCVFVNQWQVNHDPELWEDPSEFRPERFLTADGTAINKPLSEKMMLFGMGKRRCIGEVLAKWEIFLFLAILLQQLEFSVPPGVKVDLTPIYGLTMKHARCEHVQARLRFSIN
Ubiquitin carboxyl-terminal hydrolase 1 (Homo sapiens), sequence (O94782 whole entry, looked up): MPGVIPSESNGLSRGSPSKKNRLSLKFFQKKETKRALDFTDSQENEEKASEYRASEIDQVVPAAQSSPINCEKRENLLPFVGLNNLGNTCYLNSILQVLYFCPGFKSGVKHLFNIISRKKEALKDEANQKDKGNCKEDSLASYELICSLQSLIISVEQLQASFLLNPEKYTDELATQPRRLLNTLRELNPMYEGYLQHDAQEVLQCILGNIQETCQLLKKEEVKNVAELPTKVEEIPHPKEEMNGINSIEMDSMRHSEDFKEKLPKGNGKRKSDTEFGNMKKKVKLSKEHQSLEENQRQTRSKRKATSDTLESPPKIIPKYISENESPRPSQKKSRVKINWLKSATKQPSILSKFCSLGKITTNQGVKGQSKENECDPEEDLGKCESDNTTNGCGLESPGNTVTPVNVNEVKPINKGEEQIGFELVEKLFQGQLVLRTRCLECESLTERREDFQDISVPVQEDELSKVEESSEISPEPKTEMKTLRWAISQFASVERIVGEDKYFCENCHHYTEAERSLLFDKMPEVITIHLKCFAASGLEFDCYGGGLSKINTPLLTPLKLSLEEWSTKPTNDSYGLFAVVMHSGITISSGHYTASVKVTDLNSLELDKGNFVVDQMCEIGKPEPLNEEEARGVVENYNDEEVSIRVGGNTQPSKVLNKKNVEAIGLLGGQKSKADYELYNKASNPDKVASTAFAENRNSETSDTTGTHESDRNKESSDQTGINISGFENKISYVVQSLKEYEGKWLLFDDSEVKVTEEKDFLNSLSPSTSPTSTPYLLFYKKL
Cytochrome P450 3A4 (Homo sapiens), sequence (P08684 whole entry, looked up): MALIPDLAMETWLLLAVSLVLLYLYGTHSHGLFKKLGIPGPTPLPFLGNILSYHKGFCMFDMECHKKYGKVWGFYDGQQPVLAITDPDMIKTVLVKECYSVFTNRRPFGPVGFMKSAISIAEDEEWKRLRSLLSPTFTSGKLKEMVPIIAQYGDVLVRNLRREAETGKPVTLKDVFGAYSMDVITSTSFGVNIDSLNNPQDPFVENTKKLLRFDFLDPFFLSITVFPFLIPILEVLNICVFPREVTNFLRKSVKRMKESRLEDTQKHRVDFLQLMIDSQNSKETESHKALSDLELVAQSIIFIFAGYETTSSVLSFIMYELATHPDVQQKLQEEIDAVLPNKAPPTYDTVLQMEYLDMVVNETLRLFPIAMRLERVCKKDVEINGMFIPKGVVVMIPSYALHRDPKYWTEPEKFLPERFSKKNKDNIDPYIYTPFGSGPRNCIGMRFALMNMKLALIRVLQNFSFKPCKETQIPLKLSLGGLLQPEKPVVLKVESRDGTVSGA

Structure (SMILES)	Potency [1]	activity change, negative = inhibition [2]	Potency [3]	activity change, negative = inhibition [4]	activity, negative = inhibition [5]	Potency [6]	Potency [7]	Potency [8]	Potency [9]	Potency [10]	Potency [11]	Potency [12]	Potency [13]	Potency [14]	outcome [15]	Potency [16]	activation [17]
Cc1cnc(CNc2ccnc(-c3ccoc3)n2)cn1	> 11.4 µM	16.3%	12.6 µM (active)	-4.07%	7.07%	> 46 µM	> 46 µM	inactive	inactive	inactive	inactive	inactive	inactive	inactive	inactive	–	–
Cc1noc(C)c1-c1ccc2ncnc(N3CCOCC3)c2c1	> 11.4 µM	11%	12.6 µM (active)	–	-8.22%	> 46 µM	> 46 µM	inactive	inactive	inactive	12.6 µM (active)	7.94 µM (active)	8.91 µM (active)	inactive	inactive	–	–
CN(C)c1ncc2nc(CCc3ccccc3)c(=O)n(C3CC3)c2n1	> 11.4 µM	1.45%	3.16 µM (active)	–	-4.87%	> 9.22 µM	> 46 µM	inactive	–	inactive	inactive	inactive	inactive	inactive	inactive	–	–
O=c1c(-c2ccccc2)nc2cnc(N3CCOCC3)nc2n1C[C@H]1CCCO1	> 11.4 µM	17%	3.16 µM (active)	–	20.8%	> 9.22 µM	> 46 µM	inactive	inactive	inactive	inactive	inactive	inactive	inactive	inactive	–	–
CN(C)c1ncc2nc(-c3ccc(Cl)cc3)c(=O)n(C)c2n1	> 11.4 µM	24.8%	1.58 µM (active)	–	–	> 9.22 µM	> 46 µM	inactive	inactive	–	inactive	inactive	inactive	inactive	inactive	–	–
COc1ncc2nc(-c3ccc(Cl)cc3)c(=O)n(CCC#N)c2n1	> 11.4 µM	-9.68%	–	3.96%	-4.68%	> 9.22 µM	> 46 µM	inactive	inactive	–	inactive	inactive	inactive	inactive	inactive	–	–
CCNc1ncc2nc(-c3cccs3)c(=O)n(Cc3cccc(OC)c3)c2n1	> 11.4 µM	19.3%	0.126 µM (active)	–	–	> 9.22 µM	> 46 µM	inactive	inactive	inactive	inactive	inactive	inactive	inactive	inactive	–	–
COc1ccc(-c2nc3cnc(N(C)C)nc3n(-c3ccccc3)c2=O)cc1	> 11.4 µM	0.239%	–	3.47%	3.24%	> 9.22 µM	> 46 µM	inactive	–	–	inactive	inactive	inactive	inactive	inactive	–	–
COCCn1c(=O)c(-c2ccc(OC)cc2)nc2cnc(N3CCOCC3)nc21	> 11.4 µM	-13.6%	–	8.4%	25.9%	> 9.22 µM	> 46 µM	inactive	inactive	–	inactive	inactive	inactive	inactive	inactive	–	–
COc1ccccc1CNc1ccnc(-c2ccccc2CN(C)C)n1	> 11.4 µM	-7.71%	–	-25.2%	3.25%	> 46 µM	> 46 µM	inactive	–	–	inactive	inactive	inactive	inactive	inactive	–	–
FC(F)(F)c1ccccc1-c1cncnc1NCc1cccs1	> 11.4 µM	10.5%	20 µM (active)	–	-1.4%	> 46 µM	> 46 µM	inactive	–	inactive	inactive	inactive	inactive	inactive	inactive	0.251 µM (active)	–
COc1ccccc1-c1cncnc1N(C)Cc1ccco1	> 11.4 µM	-9.6%	15.8 µM (active)	–	17%	> 46 µM	> 46 µM	inactive	inactive	inactive	inactive	inactive	inactive	inactive	inactive	1.26 µM (active)	-12.2%
CN(C)c1ncc2nc(-c3ccccc3)c(=O)n(CCC#N)c2n1	> 11.4 µM	-4.57%	1.58 µM (active)	–	–	> 9.22 µM	> 46 µM	inactive	–	–	inactive	inactive	inactive	inactive	inactive	–	–
COCCn1c(=O)c(-c2ccc(F)cc2)nc2cnc(N(C)C)nc21	> 11.4 µM	-1.02%	2 µM (active)	10.7%	–	> 9.22 µM	> 46 µM	–	1.58 µM (active)	–	inactive	inactive	inactive	inactive	inactive	–	–
